Unmarked numbers belong to inactive results. Results filed as inconclusive are left out. Active and inactive are the calls of the source. Unless noted, calls follow the shape of the dose curve; as a rule, active = well fitted curve in the direction sought with a large enough effect; inconclusive = small, poorly fitted or top-dose-only effect, or another doubt; inactive = no such curve, though single readings can be large; an effect the other way counts as inactive or inconclusive.

The target of test [1] is Cytochrome P450 1A2 (Homo sapiens) (UniProt P05177). Kind of test: p450-cyp1a2 (AID 410; calls by dose curve; also: potency is read from the fitted curve at half-maximal effect;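 as to activity change, negative = inhibition: -100% = full effect of reference inhibitor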). The method, boiled down:
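Inhibition was calculated relative to 57 uM furafylline (full inhibition). The reaction used human CYP1A2 at 20nM with Luciferin-ME at its Km, 100uM, driven by an NADPH-regenerating system for 60 min at room temperature.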

The target in test [2] is Glucocorticoid receptor (Homo sapiens) (UniProt P04150). The test can be described thus: GR-GFP Redistribution (AID 450;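 active = compounds whose dose series gives a full or clear partial fitted curve of increased nuclear translocation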; also: potency is read from the fitted curve at half-maximal effect). The following applies: U2OS GR-GFP nuclear translocation, laser cytometry, 2 h.
Glucocorticoid receptor (Homo sapiens), sequence (P04150 whole entry, looked up, the tested form may be a part): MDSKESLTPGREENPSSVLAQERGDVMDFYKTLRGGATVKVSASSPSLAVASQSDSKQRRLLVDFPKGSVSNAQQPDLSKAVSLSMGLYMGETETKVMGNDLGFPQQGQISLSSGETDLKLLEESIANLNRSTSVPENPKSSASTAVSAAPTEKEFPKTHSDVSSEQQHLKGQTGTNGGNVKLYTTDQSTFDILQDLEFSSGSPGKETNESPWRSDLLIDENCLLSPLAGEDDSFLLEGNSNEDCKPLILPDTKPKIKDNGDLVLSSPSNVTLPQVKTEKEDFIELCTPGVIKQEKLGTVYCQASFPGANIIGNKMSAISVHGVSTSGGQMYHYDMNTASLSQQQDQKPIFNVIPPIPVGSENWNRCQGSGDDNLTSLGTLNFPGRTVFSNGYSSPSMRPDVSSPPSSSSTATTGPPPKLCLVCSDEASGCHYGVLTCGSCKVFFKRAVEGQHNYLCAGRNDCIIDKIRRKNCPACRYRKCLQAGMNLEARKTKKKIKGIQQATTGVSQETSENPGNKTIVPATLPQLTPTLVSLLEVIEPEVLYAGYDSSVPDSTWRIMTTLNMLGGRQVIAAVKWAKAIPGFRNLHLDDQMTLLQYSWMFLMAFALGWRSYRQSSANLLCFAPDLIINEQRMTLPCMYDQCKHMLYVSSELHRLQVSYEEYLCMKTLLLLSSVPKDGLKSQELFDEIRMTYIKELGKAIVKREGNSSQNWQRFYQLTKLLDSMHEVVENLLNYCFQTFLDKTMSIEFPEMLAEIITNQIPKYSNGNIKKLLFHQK
Test [3] has the same target. The test can be described thus: GR-EFC Redistribution (AID 451; calls by dose curve; also: potency is read from the fitted curve at half-maximal effect). The note with it: CHO-K1 GR-EFC translocation, beta-gal luminescence, 2 h. The method in brief: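 Translocation of GR-ED fusion to nuclear EA restores b-gal, read by luminescence after 1 h room-temperature detection. Engineered CHO-K1 biosensor cells, 1,000/well, exposed 2 h at 37 C to titrations up to 46 uM final.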

The target of test [4] is 3',5'-cyclic-AMP phosphodiesterase 4B (Homo sapiens) (UniProt Q07343). The test can be described thus: qHTS Assay for Inhibitors of PDE-IV (AID 607; active = well fitted activation curve with a large enough effect in the main read-out, with a control signal flat, not every such curve was filed as active; also: % of control where 0% means no effect). The method in brief: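 ACTOne HEK293 cells carry a modified cAMP-gated CNG channel and express endogenous PDE4; plated 1000 cells/well, compounds up to 22.9 uM final. Membrane-potential dye fluorescence (ex 535/em 590) was read; parental cells received 10 uM forskolin + 100 uM RO 20-1724.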
3',5'-cyclic-AMP phosphodiesterase 4B (Homo sapiens), sequence (Q07343 whole entry, looked up): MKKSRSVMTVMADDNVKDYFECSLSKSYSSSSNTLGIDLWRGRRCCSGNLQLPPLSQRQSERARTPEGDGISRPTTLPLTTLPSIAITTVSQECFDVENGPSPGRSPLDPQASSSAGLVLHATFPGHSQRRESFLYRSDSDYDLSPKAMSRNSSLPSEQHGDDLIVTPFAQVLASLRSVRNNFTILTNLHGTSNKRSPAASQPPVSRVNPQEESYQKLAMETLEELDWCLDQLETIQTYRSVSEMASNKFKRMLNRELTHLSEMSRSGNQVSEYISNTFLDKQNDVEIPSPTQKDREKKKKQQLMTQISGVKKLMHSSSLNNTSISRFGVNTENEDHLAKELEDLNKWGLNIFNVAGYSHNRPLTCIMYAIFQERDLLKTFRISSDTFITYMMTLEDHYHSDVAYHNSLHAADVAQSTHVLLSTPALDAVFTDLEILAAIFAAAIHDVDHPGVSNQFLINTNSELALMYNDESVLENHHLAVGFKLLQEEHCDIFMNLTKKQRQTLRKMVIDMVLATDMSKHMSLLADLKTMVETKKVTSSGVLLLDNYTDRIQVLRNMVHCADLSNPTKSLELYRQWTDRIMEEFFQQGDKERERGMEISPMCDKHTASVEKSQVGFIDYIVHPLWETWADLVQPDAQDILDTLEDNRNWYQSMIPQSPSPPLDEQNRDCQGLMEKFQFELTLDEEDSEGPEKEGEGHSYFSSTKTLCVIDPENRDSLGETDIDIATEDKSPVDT

Test [5] deals with Cytochrome P450 3A4 (Homo sapiens) (UniProt P08684). The test can be described thus: qHTS Assay for Activators of Cytochrome P450 3A4 (AID 885). Also: nearly all actives have a fitted effect of over 65% in size. The method in brief: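 20nM CYP3A4 + 25uM Luciferin-PPXE (=KM), 200mM KPO4; cpd 10 min RT; NADPH regen, 60 min RT; stop w/ detection buffer, 20 min; luminescence. Normalized to 57 uM ketoconazole.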
Cytochrome P450 3A4 (Homo sapiens), sequence (P08684 whole entry, looked up): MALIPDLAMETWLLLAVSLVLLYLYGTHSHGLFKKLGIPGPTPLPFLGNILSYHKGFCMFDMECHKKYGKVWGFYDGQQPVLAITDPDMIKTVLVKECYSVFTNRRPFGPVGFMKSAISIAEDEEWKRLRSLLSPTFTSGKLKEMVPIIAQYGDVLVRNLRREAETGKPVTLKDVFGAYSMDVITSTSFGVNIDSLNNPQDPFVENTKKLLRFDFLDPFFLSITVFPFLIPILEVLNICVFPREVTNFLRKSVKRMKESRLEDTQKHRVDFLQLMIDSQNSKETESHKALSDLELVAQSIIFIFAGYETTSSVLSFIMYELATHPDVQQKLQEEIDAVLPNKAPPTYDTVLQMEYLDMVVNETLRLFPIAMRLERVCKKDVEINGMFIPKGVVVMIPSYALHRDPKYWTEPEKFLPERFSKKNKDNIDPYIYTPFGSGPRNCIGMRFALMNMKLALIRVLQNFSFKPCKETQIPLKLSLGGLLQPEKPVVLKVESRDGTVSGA
On the technique in general: Quantitative high-throughput screening tests each substance at several concentrations.

The target of test [6] is Ubiquitin carboxyl-terminal hydrolase 1 (Homo sapiens) (UniProt O94782). Kind of test: Inhibitors of USP1/UAF1: Pilot qHTS (AID 504865).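 Also: rhodamine fluorescence freed from ubiquitin-rhodamine substrate followed over time; top concentration of the series differs between compounds; % is scaled to controls: 0 for no effect and ±100 for the full control effect; nearly all actives have a fitted effect of over 35% in size.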 The method in brief:
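Enzyme-free wells gave the negative control, while test wells held 1nM USP1/UAF1 preincubated with compound for 15 min at room temperature. Ub-Rho at 150nM final started the reaction, and fluorescence at 480/540 nm was recorded kinetically.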

Test [7] addresses DNA dC->dU-editing enzyme APOBEC-3G (Homo sapiens) (UniProt Q9HC16). The test can be described thus: qHTS for inhibitors of Vif-A3G interactions: Validation (AID 588379). Also: 0% is about no effect. The method, boiled down:
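HeLa cells stably expressing Vif and A3G-eYFP, 700 cells/well, incubated overnight at 37 deg C, then exposed to compound overnight at 37 deg C. Inhibition of Vif-mediated degradation read as increased yellow fluorescence (Ex 488/Em 500-530) by laser-scanning cytometry.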

Test [8] relates to Zika virus NS2B-NS3 protease. The test can be described thus: Primary screen GU AMC qHTS for Zika virus inhibitors (AID 1347154). Also: nearly all actives have a fitted effect of over 70% in size. Also: potency is read from the fitted curve at half-maximal effect.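 As to activity change, negative = inhibition: 0% = no-inhibitor control and -100% = no-enzyme control.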 The method in brief:
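Fluorogenic AMC-substrate cleavage by noncovalent NS2B-NS3 protease complex (25 nM, pH 8.0 Tris buffer with Tween 20) followed for 15 minutes at room temperature (~20% conversion). Percent inhibition from ex340/em450 signal change, fitted by 4-parameter Hill equation.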

Test [9] deals with Rap guanine nucleotide exchange factor 3 (Homo sapiens) (UniProt O95398). Kind of test: Confirmatory qHTS for antagonist of cAMP-regulated guanine nucleotide exchange factor 3 (EPAC1) (AID 1645880).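 Also: plate controls were DMSO only for no effect and full effect of the ATA control for full effect; nearly all actives have a fitted effect of over 55% in size.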 The method in brief: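 Nucleotide exchange uses 100 nM EPAC1, 250 nM RAP1B-BODIPY-GDP and 50 uM GDP, with compounds in a concentration-titration series. After 5 min at room temperature, fluorescence (480 nm ex/540 nm em) is read every 5 min for 30 min. Data are normalized to control ATA and DMSO.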

Test [10] has the same target. The test can be described thus: Confirmatory qHTS for agonist of cAMP-regulated guanine nucleotide exchange factor 3 (EPAC1) (AID 1645881).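 Also: EPAC1 catalysed release of BODIPY-GDP from Rap1B seen as fluorescence loss; nearly all actives have a fitted effect of over 75% in size.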
The target in test [11] is Rap guanine nucleotide exchange factor 4 (Homo sapiens) (UniProt Q8WZA2). The test can be described thus: Confirmatory qHTS for agonist of cAMP-regulated guanine nucleotide exchange factor 4 (EPAC2) (AID 1645884).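 Also: nucleotide exchange releases bodipy-GDP from Rap1 and this lowers its fluorescence; % is scaled to controls: 0 for no effect and ±100 for the full control effect; nearly all actives have a fitted effect of over 65% in size.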
Test [12] has the same target. Kind of test: Confirmatory qHTS for antagonist of cAMP-regulated guanine nucleotide exchange factor 4 (EPAC2) (AID 1645885). Also: % is scaled to controls: 0 for no effect and ±100 for the full control effect; nearly all actives have a fitted effect of over 25% in size.
The nature of test [13]: AP1 Signaling Pathway (AID 357; active = well fitted curve in either direction with a large enough effect, not every such curve was filed as active; also: % is scaled to controls: 0 for no effect and ±100 for the full control effect). The note with it: ME-180 AP-1-bla reporter, EGF-induced, beta-lactamase ratio, 5 h; at 38 µM (top of the series). The method, boiled down:
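AP-1-bla ME-180 cells with beta-lactamase reporter under AP-1 response element, stimulated with EC50 EGF; compounds titrated, 5 hours at 37 degrees Celsius. CCF4 read at 460/530 nm ratio; positive and negative modulators judged by AC50.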

A short description of test [14]: NFAT Signaling Pathway (AID 444; active = well fitted curve in either direction with a large enough effect, not every such curve was filed as active;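 also: carbachol stimulus at about its EC50 of 1 µM final; % is scaled to controls: 0 for no effect and ±100 for the full control effect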). The following applies: Jurkat NFAT-bla M1, carbachol, beta-lactamase ratio, 5 h; at 38 µM (top of the series). The method, boiled down:
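Read-out: CCF4 FRET ratio (460 nm/530 nm) after 1 h RT dye loading, used for %activity and AC50 from titration series. Cells: Jurkat NFAT-β-lactamase/M1 line, treated with compound plus 1 uM carbachol for 5 h, 37 °C.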

Test [15] can be described thus: Stat Signaling Pathway (AID 446; active = well fitted curve in either direction with a large enough effect, not every such curve was filed as active;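 also: ME-180 cervical cancer cells given 40 pM IL-6 alongside compound; SIE-controlled beta-lactamase reporter measured as 460/530 nm FRET emission ratio; % is scaled to controls: 0 for no effect and ±100 for the full control effect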). The note with it: ME-180 SIE beta-lactamase reporter, IL-6 stimulated, 5 h; at 38 µM (top of the series). The method, boiled down: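 ME-180 SIE-bla cells; overnight plating; cpd + IL-6 40 pM, 5 h, 37 C; LiveBLAzer 2.5 h RT; 460/530 nm emission ratio. Normalized to 300 pM IL-6 and 125 nM JAK inhibitor controls.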
The target in test [16] is Mitogen-activated protein kinase 10 (Mus musculus) (UniProt Q61831). The test can be described thus: JNK3 AlphaScreen Assay (AID 530; active = well fitted curve in either direction with a large enough effect, not every such curve was filed as active;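 also: kinase came from lysate of stimulated human HepG2 cells; signal reports phosphorylation of biotinylated GST-cJun 1-79 at Ser73 with 10 µM ATP; % is scaled to controls: 0 for no effect and ±100 for the full control effect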). The method in brief:
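Room-temperature AlphaScreen kinase assay; pre-activated HepG2 lysate as JNK3 source, biotin-GST-cJun(1-79) substrate, 10 uM ATP, compound 15 min preincubation.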

The target of test [17] is Guanine nucleotide-binding protein G(i) subunit alpha-1 (Homo sapiens) (UniProt P63096). Kind of test: qHTS Assay for Inhibitors of RGS12 GoLoco Motif Activity (Green Fluorophore) (AID 879).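 Also: 0% = labeled peptide with Gαi1 and full inhibition = labeled peptide alone without protein; negative values mean loss of peptide binding seen as reduced polarization.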 The method, boiled down: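 Fluorescence polarization assay: 50 nM Gαi1 with 10 nM FITC-labeled RGS12 GoLoco peptide in 10 mM Tris pH 7.5, 150 mM NaCl, 0.1 mM GDP, 0.05% NP40, 10 min at room temperature with compound.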

Test [18] deals with Cytochrome P450 2C9 (Homo sapiens) (UniProt P11712). The test can be described thus: qHTS Assay for Inhibitors and Substrates of Cytochrome P450 2C9 (AID 883). Also: % is scaled to controls: 0 for no effect and ±100 for the full control effect; nearly all actives have a fitted effect of over 60% in size. The method, boiled down: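 Inhibition of CYP2C9 is scored as loss of luminescence, with 57uM sulphaphenazole defining 100% inhibition. Substrate Luciferin-H is used at 100uM, equal to its KM; enzyme at 10nM in 25mM KPO4, 60 min at 37C with NADPH regeneration.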
Cytochrome P450 2C9 (Homo sapiens), sequence (P11712 whole entry, looked up): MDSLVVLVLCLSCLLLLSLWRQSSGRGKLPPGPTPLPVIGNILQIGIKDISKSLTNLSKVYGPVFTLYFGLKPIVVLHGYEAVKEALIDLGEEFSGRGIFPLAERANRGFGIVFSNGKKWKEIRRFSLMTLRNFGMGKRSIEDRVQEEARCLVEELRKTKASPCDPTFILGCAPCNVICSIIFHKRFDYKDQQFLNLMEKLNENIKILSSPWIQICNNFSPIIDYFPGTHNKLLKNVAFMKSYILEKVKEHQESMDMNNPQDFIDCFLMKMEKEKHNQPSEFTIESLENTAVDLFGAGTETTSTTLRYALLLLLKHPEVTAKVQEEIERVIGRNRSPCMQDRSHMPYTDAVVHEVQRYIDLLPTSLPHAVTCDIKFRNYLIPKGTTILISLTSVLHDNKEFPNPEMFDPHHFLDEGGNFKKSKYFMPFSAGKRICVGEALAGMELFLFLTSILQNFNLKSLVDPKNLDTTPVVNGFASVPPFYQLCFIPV

The target in test [19] is Cytochrome P450 2D6 (Homo sapiens) (UniProt P10635). The test can be described thus: qHTS Assay for Inhibitors and Substrates of Cytochrome P450 2D6 (AID 891).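 Also: luciferin methyl ether substrate demethylated by CYP2D6 with NADPH regeneration; % is scaled to controls: 0 for no effect and ±100 for the full control effect; nearly all actives have a fitted effect of over 60% in size.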 The method, boiled down: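 Human CYP2D6 (5 nM) with 30 uM Luciferin-ME EGE (at Km) in 100 mM KPO4, compound preincubated 10 min, then NADPH regeneration system for 60 min at room temperature. Luciferin read by luminescence; normalized to 1.43 uM quinidine.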
Cytochrome P450 2D6 (Homo sapiens), sequence (P10635 whole entry, looked up): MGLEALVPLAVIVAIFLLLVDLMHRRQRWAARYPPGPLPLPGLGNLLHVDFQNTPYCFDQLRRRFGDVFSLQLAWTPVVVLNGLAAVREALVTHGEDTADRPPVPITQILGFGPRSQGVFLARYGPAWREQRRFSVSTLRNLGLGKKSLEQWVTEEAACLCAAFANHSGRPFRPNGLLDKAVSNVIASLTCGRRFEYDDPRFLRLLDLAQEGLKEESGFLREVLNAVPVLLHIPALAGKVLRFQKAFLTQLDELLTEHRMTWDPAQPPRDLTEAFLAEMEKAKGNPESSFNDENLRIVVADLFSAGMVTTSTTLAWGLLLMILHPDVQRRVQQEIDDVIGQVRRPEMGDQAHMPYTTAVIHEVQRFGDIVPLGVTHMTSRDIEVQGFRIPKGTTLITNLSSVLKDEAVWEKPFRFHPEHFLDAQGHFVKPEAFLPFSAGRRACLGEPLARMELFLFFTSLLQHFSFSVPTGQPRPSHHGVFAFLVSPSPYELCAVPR

The target in test [20] is Cytochrome P450 2C19 (Homo sapiens) (UniProt P33261). Kind of test: qHTS Assay for Inhibitors and Substrates of Cytochrome P450 2C19 (AID 899). Also: % is scaled to controls: 0 for no effect and ±100 for the full control effect; nearly all actives have a fitted effect of over 60% in size. The method in brief: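 5nM enzyme + 10uM Luciferin-H EGE (=KM), 50mM KPO4; cpd pin-transferred, 10 min 37C; NADPH regen, 60 min 37C; stopped w/ luciferin detection reagent, 20 min; luminescence. Normalized to 57uM ketoconazole (AC100).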
Cytochrome P450 2C19 (Homo sapiens), sequence (P33261 whole entry, looked up): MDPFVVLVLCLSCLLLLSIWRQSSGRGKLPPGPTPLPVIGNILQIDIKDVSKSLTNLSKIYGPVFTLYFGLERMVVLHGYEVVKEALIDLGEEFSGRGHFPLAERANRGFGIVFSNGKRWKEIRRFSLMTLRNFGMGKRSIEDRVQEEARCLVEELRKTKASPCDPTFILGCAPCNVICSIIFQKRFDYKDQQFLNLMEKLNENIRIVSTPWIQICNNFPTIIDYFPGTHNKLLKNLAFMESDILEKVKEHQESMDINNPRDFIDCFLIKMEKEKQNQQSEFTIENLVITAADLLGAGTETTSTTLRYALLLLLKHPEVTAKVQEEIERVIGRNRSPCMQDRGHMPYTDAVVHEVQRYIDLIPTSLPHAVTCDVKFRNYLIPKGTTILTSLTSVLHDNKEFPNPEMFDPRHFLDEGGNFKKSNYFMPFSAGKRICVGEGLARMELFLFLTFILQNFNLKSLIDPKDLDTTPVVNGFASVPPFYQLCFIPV

Test [21] in a line: qHTS Assay for Identification of Small Molecule Agonists for Thrombopoietin (TPO) Signaling Pathway (AID 917). Also: % is scaled to controls: 0 for no effect and ±100 for the full control effect. The method in brief:
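IL-3-dependent murine pro-B Ba/F3 cells, stably transfected with human TPO receptor and GpIIb-promoter luciferase, are incubated 24 hrs at 37 C with test compound and 26 pM TPO; luciferase signal is read after 10 min at room temperature.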

Test [22] has as its target Muscarinic acetylcholine receptor M1 (Rattus norvegicus) (UniProt P08482). Kind of test: qHTS Assay for Antagonists of Acetylcholine Muscarinic M1 Receptor: Measurement of IP-One Response (AID 944). Also: nearly all actives have a fitted effect of over 75% in size. The method, boiled down:
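Steps: plate transfected CHO-M1 cells overnight; add test compound, 10 min; add carbachol (200 nM, EC80) in stimulation buffer with LiCl; incubate 30 min; add labelled IP1 tracer and anti-IP1 antibody in lysis buffer; read HTRF after 10 min.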

The target of test [23] is Pyruvate kinase (Leishmania mexicana) (UniProt Q27686). Kind of test: qHTS Validation Assay for Inhibitors of Leishmania Mexicana Pyruvate Kinase (AID 945).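 Also: 0% = DMSO only neutral control wells.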 The method, boiled down:
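qHTS eight-point titrations against 0.2 nM LmPYK (E451W) in imidazole buffer pH 7.2 with 0.5 mM PEP, 0.1 mM ADP; 1 h, room temperature. Readout: PKLight luminescence, normalized to neutral DMSO wells.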

Test [24] deals with Alpha-galactosidase A (Homo sapiens) (UniProt P06280). The test can be described thus: Counterscreen for Glucocerebrosidase Inhibitors: qHTS Assay for Human alpha-Galactosidase at pH 4.5 (AID 992). Also: 0% is about no effect. The method in brief:
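Enzyme at 2 nM final was combined with compound (0.7 nM to 77 uM) and 80 uM 4-methylumbelliferyl alpha-D-galactopyranoside in 50 mM citric acid, 0.005% Tween-20, pH 4.5. After 20 min at room temperature, fluorescence was read (Ex 365/Em 440 nm); AC50 came from Hill fits.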
(In general: A counterscreen serves to expose hits that act by an unwanted route or on another target.)

Test [25] deals with alpha-glucosidase (Oryza sativa, rice) (UniProt Q653V4). The test can be described thus: Counterscreen for Glucocerebrosidase Inhibitors: qHTS Assay for Rice alpha-Glucosidase at pH 5.0 (AID 997).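 Also: 0% = full activity with enzyme and -100% = basal without enzyme.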 The method in brief: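 Rice alpha-glucosidase (4 nM final) with 400 uM 4-methylumbelliferyl-alpha-D-glucopyranoside in citrate buffer pH 5.0, 20 min at room temperature, stopped at pH 10; fluorescence 365/440 nm, compounds 0.7 nM–77 uM, AC50 from Hill fits.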

The target of test [26] is Cytochrome P450 3A4 (Homo sapiens) (UniProt P08684). Kind of test: qHTS Assay for Inhibitors and Substrates of Cytochrome P450 3A4 (AID 884). Also: potency is read from the fitted curve at half-maximal effect; nearly all actives have a fitted effect of over 50% in size. The method, boiled down:
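20 nM human CYP3A4 with 25 uM Luciferin-PPXE (at KM) in 200 mM KPO4, preincubated 10 min with compound; NADPH regeneration started a 60 min RT reaction. Luciferin detected by luminescence, normalized to 57 uM ketoconazole as full inhibition.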

Test [27] can be described thus: Primary qHTS for inhibitors of nuclear receptor binding SET domain protein 2 (NSD2) in an isogenic RCH-ACV NSD2 p.E1099K mutant (9B) (AID 1645876). Also: potency is read from the fitted curve at half-maximal effect; nearly all actives have a fitted effect of over 70% in size.
The nature of test [28]: Primary qHTS for inhibitors of nuclear receptor binding SET domain protein 2 (NSD2) in an RCH-ACV wild type WT cells (2C) (AID 1645877). Also: potency is read from the fitted curve at half-maximal effect; nearly all actives have a fitted effect of over 70% in size.
Test [29] addresses Glutathione peroxidase 1 (Homo sapiens) (UniProt P07203). Kind of test: Primary qHTS Assay for Inhibitors of Recombinant Selenoprotein Glutathione Peroxidase 1 (GPX1) (AID 1845191). Also: nearly all actives have a fitted effect of over 65% in size. The method, boiled down: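 10 nM GPX1 + cpd, 30 min RT; start w/ 1 mM GSH, 0.5 mM cumene hydroperoxide, 0.5 mM NADPH, 100 nM GR, 0.01% BSA; buffer 50 mM Tris-HCl pH 7.5, 2 mM EDTA, 150 mM NaCl; Fl 340/450, 0 & 15 min.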

Cytochrome P450 1A2 (Homo sapiens), sequence (P05177 whole entry, looked up): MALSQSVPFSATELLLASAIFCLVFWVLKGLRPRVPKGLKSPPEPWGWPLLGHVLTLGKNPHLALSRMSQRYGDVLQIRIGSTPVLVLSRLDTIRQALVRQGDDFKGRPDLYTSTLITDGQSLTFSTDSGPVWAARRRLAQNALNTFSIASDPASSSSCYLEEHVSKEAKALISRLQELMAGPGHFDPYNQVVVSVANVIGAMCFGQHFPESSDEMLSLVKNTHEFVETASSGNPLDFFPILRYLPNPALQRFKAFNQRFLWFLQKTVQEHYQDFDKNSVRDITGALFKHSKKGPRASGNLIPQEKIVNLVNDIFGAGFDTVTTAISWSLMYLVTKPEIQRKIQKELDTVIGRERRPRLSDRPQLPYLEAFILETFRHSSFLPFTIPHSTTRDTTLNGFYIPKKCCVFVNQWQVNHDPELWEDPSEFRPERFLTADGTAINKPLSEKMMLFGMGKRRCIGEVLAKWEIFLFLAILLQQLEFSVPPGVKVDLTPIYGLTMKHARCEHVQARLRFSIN
DNA dC->dU-editing enzyme APOBEC-3G (Homo sapiens), sequence (Q9HC16 whole entry, looked up): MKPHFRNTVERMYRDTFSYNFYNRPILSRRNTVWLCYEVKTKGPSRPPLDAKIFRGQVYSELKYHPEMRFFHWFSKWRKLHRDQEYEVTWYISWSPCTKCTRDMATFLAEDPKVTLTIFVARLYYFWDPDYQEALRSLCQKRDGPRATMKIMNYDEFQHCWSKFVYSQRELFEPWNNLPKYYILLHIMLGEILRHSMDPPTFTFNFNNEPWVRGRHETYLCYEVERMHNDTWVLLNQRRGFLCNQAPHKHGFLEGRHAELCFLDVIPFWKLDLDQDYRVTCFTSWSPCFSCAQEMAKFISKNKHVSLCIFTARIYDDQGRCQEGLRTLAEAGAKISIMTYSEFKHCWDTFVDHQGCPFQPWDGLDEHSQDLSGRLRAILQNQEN
Pyruvate kinase (Leishmania mexicana), sequence (Q27686 2-499 E452W): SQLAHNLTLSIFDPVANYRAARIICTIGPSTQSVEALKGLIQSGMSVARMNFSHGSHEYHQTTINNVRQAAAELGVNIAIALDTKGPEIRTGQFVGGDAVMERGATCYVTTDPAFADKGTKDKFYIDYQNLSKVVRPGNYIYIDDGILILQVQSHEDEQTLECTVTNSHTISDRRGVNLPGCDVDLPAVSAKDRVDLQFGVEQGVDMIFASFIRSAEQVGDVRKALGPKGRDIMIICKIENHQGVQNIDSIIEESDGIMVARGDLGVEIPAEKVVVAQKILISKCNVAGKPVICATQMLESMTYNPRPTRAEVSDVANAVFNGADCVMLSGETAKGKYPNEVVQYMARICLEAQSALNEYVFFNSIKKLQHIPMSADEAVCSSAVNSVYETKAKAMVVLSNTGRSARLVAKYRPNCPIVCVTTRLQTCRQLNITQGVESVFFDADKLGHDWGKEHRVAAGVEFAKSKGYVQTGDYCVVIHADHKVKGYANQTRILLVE

Regarding `C[C@@]12C(=O)OC(=O)[C@@]1(C)[C@@H]1CC[C@@H]2O1`, the Potency in [1] is 31.6 µM (active); in test [2] it was > 46 µM; in test [3], > 46 µM. The Potency entry in test [4], in test [5], in test [6], in [7], in test [8] and in [9] was “inactive” throughout. In addition, the Potency entry in [12] was “inactive”. In addition, the outcome in test [10] and in test [11] was inactive.
`COc1cc2nc(N3CCN(C(=O)[C@H]4CCCO4)CC3)nc(N)c2cc1OC`: the activity change, negative = inhibition in [13] was 14.3%; in test [14], -4.26%. Also, the Potency result in [1], in test [16], in test [4], in [18], in test [19] and in test [20] was “inactive” throughout. In addition, the Potency result in test [21], in test [22], in test [23] and in test [7] was “inactive” each time. The activity, negative = inhibition in test [15] is 7.77%. Besides, the Potency in test [2] is > 46 µM; in test [3] it was > 46 µM; in [8] it was 26.7 µM (active). Also, the result in test [17], in test [24] and in test [25] was inactive.
As to `Cc1ccc(C(=O)Cn2c3c(sc2=N)CCCC3)cc1`, the Potency is 1 µM (active) in test [1], > 46 µM in [2], > 46 µM in test [3] and 6.31 µM (active) in test [26]. Besides, the Potency result in [16], in test [4], in test [18], in test [5], in test [19] and in test [20] was “inactive” in each case. Further, the Potency result in [7] and in [8] was “inactive” in each case.
Consider `N[C@@H](C(=O)O)c1ccc(C(=O)O)c(O)c1`, for which the Potency entry in [1], in test [16], in [4], in test [6] and in test [7] was “inactive” in each case. The Potency in test [2] is > 46 µM; in [3], > 46 µM; in [8] it was 23.8 µM (active).
For the compound `CC(C)(C)n1nc(-c2ccc(Cl)cc2)c2c(N)ncnc21`, the Potency entry in test [8] and in test [29] was “inactive” in each case. In addition, the Potency in test [27] was 8.2 µM (active); in test [28] it was 16.4 µM (active).

(Values after PubChem BioAssay (NCATS).)
